A selection: hits, their analogues and other compounds. The true share with any hit is near 7%.
BAZ2B inh: qHTS Assay for Inhibitors of BAZ2B; Potency, µM (highest dose often 114 µM), for inactives: at the top dose activity change, negative = inhibition, usual class: inhibitors; AlphaScreen BAZ2B-H3K14Ac peptide displacement; 360,000 compounds, 4.4% hits; AID 504333, 2011; Bromodomain adjacent to zinc finger domain protein 2B (Homo sapiens), Q9UIF8; note: potency is the fitted concentration of half-maximal effect; % is set by controls: 0 for no effect and ±100 for the full control effect; nearly all actives have a fitted effect of over 60% in size
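Inhibition is scored as reduced AlphaScreen emission. The BAZ2B/b-H3(5-23)K14Ac complex (50 nM each) in PBS pH 7.4, 0.01% Tween-20 meets compound (up to 110 uM) for 30 min at RT before bead addition.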
KAT2A inh: qHTS Assay for Inhibitors of GCN5L2 | AID 504327, 2011 | Potency, µM (titrated, usually from 58.9 µM), for the others: top-dose activity change, negative = inhibition, actives largely listed as inhibitors | GCN5L2 HAT assay, ThioGlo1 CoA-SH fluorescence | 390,000 compounds, 0.21% hits; note: potency is the fitted concentration of half-maximal effect; % is set by controls: 0 for no effect and ±100 for the full control effect
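Fluorescence readout, Ex340nm/Em540nm: ThioGlo1 (50uM final) reacts with free CoA thiol released as 20nM GCN5L2 acetylates H3(1-25) peptide (75uM) using acetyl-CoA (70uM). Compound and enzyme sat 15 min beforehand; 20 min room-temperature reaction.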
PLK1 PBD inh: qHTS for Inhibitors of PLK1-PDB (polo-like kinase 1 - polo-box domain): Primary Screen; Serine/threonine-protein kinase PLK1 (Homo sapiens), P53350; Plk1 PBD binding of FITC phosphopeptide, fluorescence polarization; Potency, µM, for inactives: max response, negative = inhibition, actives largely listed as inhibitors; 360,000 compounds, 2.8% hits; note: potency is the fitted concentration of half-maximal effect; series mostly up to about 57 µM; % is set by controls: 0 for no effect and ±100 for the full control effect; nearly all actives have a fitted effect of over 65% in size
HP1b binding inh: HTS for Inhibitors of HP1-beta Chromodomain Interactions with Methylated Histone Tails | Chromobox protein homolog 1 (Homo sapiens), P83916 | AlphaScreen HP1-beta / biotin-H3K9me3 peptide binding | Potency, µM (titrated, usually from 114 µM), for the others: at the highest dose activity change, negative = inhibition, usual class: inhibitors | 390,000 compounds, 0.56% hits | AID 540317, 2011; note: potency is the fitted concentration of half-maximal effect; nearly all actives have a fitted effect of over 70% in size
Target sequence (P83916 whole entry, looked up): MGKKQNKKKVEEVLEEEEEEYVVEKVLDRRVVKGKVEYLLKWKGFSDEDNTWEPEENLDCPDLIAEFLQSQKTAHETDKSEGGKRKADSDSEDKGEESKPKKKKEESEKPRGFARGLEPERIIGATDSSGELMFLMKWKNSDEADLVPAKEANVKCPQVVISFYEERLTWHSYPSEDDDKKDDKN
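AlphaScreen: HP1-beta (50 nM) preformed 30 min with biotin-H3(1-18)K9me3 peptide (50 nM) in PBS pH 7.4, 0.01% Tween-20. Compound added for 30 min at RT, then streptavidin donor/nickel chelate acceptor beads (10 ug/mL) for 30 min.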
JMJD2A Tudor: qHTS Assay for Inhibitors of JMJD2A-Tudor Domain. Lysine-specific demethylase 4A (Homo sapiens), O75164. AlphaScreen JMJD2A-Tudor / H3K4me3 peptide binding. Potency, µM (titrated, usually from 114 µM), for the others: top-dose activity change, negative = inhibition, usual class: inhibitors. 390,000 compounds, 4.4% hits. AID 504339, 2011; note: potency is the fitted concentration of half-maximal effect; % is set by controls: 0 for no effect and ±100 for the full control effect; nearly all actives have a fitted effect of over 50% in size
PI5P4Ka inh: qHTS for Inhibitors of phosphatidylinositol 5-phosphate 4-kinase (PI5P4K); Phosphatidylinositol 5-phosphate 4-kinase type-2 alpha (Homo sapiens), P48426; PI5P4Kalpha enzyme, ADP-Glo luminescence, 60 min; active compounds read low; max response, %; 330,000 compounds, 1.2% hits; active = max response of -50% or lower; inconclusive = between -30% and -50%; inactive = -30% or higher; note: value at the top dose of about 77 µM; % is set by controls: 0 for no effect and ±100 for the full control effect
Target sequence (P48426 whole entry, looked up): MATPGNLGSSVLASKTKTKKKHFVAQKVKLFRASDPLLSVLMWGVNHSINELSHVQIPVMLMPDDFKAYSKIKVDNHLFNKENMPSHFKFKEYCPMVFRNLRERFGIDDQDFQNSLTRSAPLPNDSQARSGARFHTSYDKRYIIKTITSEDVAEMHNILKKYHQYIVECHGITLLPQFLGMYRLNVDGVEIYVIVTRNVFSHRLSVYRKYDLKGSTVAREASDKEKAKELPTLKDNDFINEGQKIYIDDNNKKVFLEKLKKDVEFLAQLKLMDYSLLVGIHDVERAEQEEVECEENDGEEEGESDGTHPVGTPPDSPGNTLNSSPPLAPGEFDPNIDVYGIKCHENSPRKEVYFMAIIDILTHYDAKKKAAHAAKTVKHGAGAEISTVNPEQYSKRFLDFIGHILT
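Quantitative HTS of the MLSMR library against PI5P4Kalpha with substrate. ATP added last at 5 microM final; room temperature, 60 minutes. Remaining ATP depleted, ADP converted and read as luminescence.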
Active calls of the source: *; [ ] = dose if it differs, or a comment. Unless noted, calls come from the whole dose curve; as a rule, active = well fitted curve in the direction sought with a large enough effect; inconclusive = small, poorly fitted or top-dose-only effect, or another doubt; inactive = no such curve, though single readings can be large; an effect the other way counts as inactive or inconclusive.

`CCOC(=O)N1CCN(C(=O)CSc2nnc(-c3cc(OC)cc(OC)c3)o2)CC1` gave BAZ2B inh 11.6%, KAT2A inh -4.4%, PLK1 PBD inh 1.9%, HP1b binding inh 26.6%, JMJD2A Tudor -6.1% and PI5P4Ka inh 8.2.
For COc1ccccc1N1CCN(C(=O)COc2cc(C)cc3oc(=O)cc(C)c23)CC1 the results were BAZ2B inh -13.2%, KAT2A inh 1.0%, PLK1 PBD inh 15µM*, HP1b binding inh 8.8%, JMJD2A Tudor inconclusive and PI5P4Ka inh 5.7.
Screening Cc1cc(Cl)ccc1OCC(=O)OCC(=O)NC1CCS(=O)(=O)C1 (stereo unspecified) returned BAZ2B inh -3.2%, KAT2A inh -12.1%, PLK1 PBD inh 1.9%, HP1b binding inh 26.4%, JMJD2A Tudor 11.1% and PI5P4Ka inh -5.6.
For COCCn1nnnc1C(c1ccccc1)N1CCN(C(=O)c2ccco2)CC1 (stereo unspecified) the results were BAZ2B inh inconclusive, KAT2A inh 2.8%, PLK1 PBD inh inconclusive, HP1b binding inh -4.7%[57 µM], JMJD2A Tudor inconclusive and PI5P4Ka inh 0.8.
For Cc1cc(C)cc(NC(=O)c2cccc(C(=O)Nc3cc(C)cc(C)c3)n2)c1 the results were BAZ2B inh inconclusive, KAT2A inh -1.9%, PLK1 PBD inh -6.9%, HP1b binding inh 22.4%, JMJD2A Tudor 4.47µM* and PI5P4Ka inh -4.9.
`Cc1ccc(C)c(NC(=O)c2ccccc2NS(=O)(=O)c2cc([N+](=O)[O-])ccc2C)c1` gave BAZ2B inh 7.4%, KAT2A inh -2.2%, PLK1 PBD inh 59.7µM*, HP1b binding inh 39.6%, JMJD2A Tudor -19.9% and PI5P4Ka inh -0.2.
For C#CCOCCOCCOCCNc1nc(N2CCN(C(=O)[C@H]([C@@H](C)CC)n3cc([C@@H](N)CO)nn3)CC2)nc(N2CCN(C(=O)[C@H](CCCCN)n3cc([C@@H](N)CO)nn3)CC2)n1 the results were KAT2A inh -7.9%, PLK1 PBD inh -17.5%, HP1b binding inh 60.9%, JMJD2A Tudor 56.2µM* and PI5P4Ka inh -0.7.
For N#Cc1c(N)sc(=S)c2c1CCCC2 the results were BAZ2B inh 39.8µM*, KAT2A inh 20.3%, PLK1 PBD inh inconclusive, HP1b binding inh inconclusive, JMJD2A Tudor inconclusive and PI5P4Ka inh -29.0.
COc1cc(Cl)cc2c1Sc1ccccc1/C2=C/CCN(C)C was read as BAZ2B inh 44.7µM*, KAT2A inh -4.4%, PLK1 PBD inh -14.5%, HP1b binding inh -17.8%, JMJD2A Tudor inconclusive and PI5P4Ka inh 7.0.
COCc1ccc(O)c2ncccc12 was read as BAZ2B inh 1.78µM*, KAT2A inh -6.4%[0.501 µM], PLK1 PBD inh -5.1%, HP1b binding inh 51.3%, JMJD2A Tudor 39.8µM* and PI5P4Ka inh 1.8.
COc1ccc(NC2CCCN(C(=O)c3cn(C)c4ccccc34)C2)cc1 (stereo unspecified) was read as BAZ2B inh inconclusive, KAT2A inh -1.3%, PLK1 PBD inh -1.7%, HP1b binding inh -10.9%, JMJD2A Tudor -25.7% and PI5P4Ka inh -2.6.
`COc1ccc(C(=O)Nc2nc3nc(C)c(Cc4ccccc4)c(=O)n3[nH]2)cc1OC` gave BAZ2B inh -36.6%, KAT2A inh -9.3%, HP1b binding inh 27.7% and JMJD2A Tudor -21.4%.
NC(=O)c1ccccc1NC(=O)c1ccc2c(c1)OCO2 was read as BAZ2B inh 10.1%, KAT2A inh -3.2%, PLK1 PBD inh 1.8%, HP1b binding inh 30.6%, JMJD2A Tudor 0.4% and PI5P4Ka inh -2.3.
`O=C(CCS(=O)(=O)c1cc2c(cc1Cl)NC(=O)CO2)NCc1ccccc1` gave BAZ2B inh -11.5%[57.1 µM], KAT2A inh -0.6%, PLK1 PBD inh 26.7µM*, HP1b binding inh 12.6%, JMJD2A Tudor inconclusive and PI5P4Ka inh 10.1.
Screening CC(C)CN1C(=O)c2ccc(C(=O)Nc3ccccc3C(=O)O)cc2C1=O returned BAZ2B inh 4.8%, KAT2A inh 0.8%, PLK1 PBD inh 23.8µM*, HP1b binding inh -3.7%, JMJD2A Tudor 22.4µM* and PI5P4Ka inh -63.7*.
For Cn1c(=O)n(C)c2cc(NC(=O)c3ccccc3NS(C)(=O)=O)ccc21 the results were BAZ2B inh -10.7%, KAT2A inh -5.3%, PLK1 PBD inh -6.4%, HP1b binding inh 38.2%, JMJD2A Tudor -5.1% and PI5P4Ka inh 5.5.
Screening COc1ccc(CCNC(=O)c2cc3sccc3n2Cc2ccc(Cl)cc2)cc1OC returned BAZ2B inh -25.0%, KAT2A inh -5.6%, HP1b binding inh 19.1% and JMJD2A Tudor inconclusive.
CCCCn1c(-c2cccnc2)n[nH]c1=S was read as BAZ2B inh 4.7%, KAT2A inh -1.2%, PLK1 PBD inh -2.5%, HP1b binding inh 18.5%, JMJD2A Tudor 8.91µM* and PI5P4Ka inh 2.5.
Cc1ccccc1CN(C)C[C@@H]1OCc2cnnn2CCCC(=O)N([C@H](C)CO)C[C@H]1C was read as PLK1 PBD inh 5.7% and PI5P4Ka inh 6.2.
For COc1ccc(N(C(=O)c2csnn2)C(C(=O)NC2CCCC2)c2cccs2)cc1 (stereo unspecified) the results were BAZ2B inh -2.1%, KAT2A inh -0.8%, PLK1 PBD inh 1.1%, HP1b binding inh 17.8%, JMJD2A Tudor -8.9% and PI5P4Ka inh 0.3.
`Cc1ccc(-c2csc(Nc3ccccn3)n2)cc1` gave BAZ2B inh inconclusive, KAT2A inh -4.1%, PLK1 PBD inh -4.1%, HP1b binding inh 20.6%, JMJD2A Tudor -21.9% and PI5P4Ka inh 4.2.
For O=C(CCc1ccccn1)N1CCCC(Nc2ccc(F)cc2)C1 (stereo unspecified) the results were BAZ2B inh -31.4%, KAT2A inh -9.8%, PLK1 PBD inh -24.2%, HP1b binding inh 16.5%, JMJD2A Tudor -22.2% and PI5P4Ka inh 3.6.
Cc1cccc(NC(=O)C2CCCN(S(=O)(=O)c3c(C)noc3/C=C/N(C)C)C2)c1C (stereo unspecified) was read as BAZ2B inh -31.7%, KAT2A inh -0.6%, HP1b binding inh 22.5% and JMJD2A Tudor -28.8%.
`COc1cc(/C=C2/SC(=O)NC2=O)ccc1OC(=O)c1ccco1` gave BAZ2B inh -3.5%, KAT2A inh -1.1%, PLK1 PBD inh -19.5%, HP1b binding inh 31.6%, JMJD2A Tudor -8.8% and PI5P4Ka inh -16.7.

Bioassay records from PubChem BioAssay.
